Source: the supplement of paper PMC10105736

Experiments:
Assay in all cases: MAPPIT interaction score (arbitrary units); higher = stronger binary interaction signal, active = hit call of the paper;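 active = MAPPIT score above the 99th percentile of random reference set scores in the same batch; inactive = at or below it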
ATPCL = conditions: MAPPIT configuration: N-N
Experimental: (§1)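 MAPPIT in HEK293T cells: Drosophila bait and prey ORFs (from the FlyBi ORF collection) were co-transfected in quadruplicate, with two wells stimulated by erythropoietin. Interaction-dependent JAK-STAT activation was read out with a STAT-responsive firefly luciferase reporter. Positive calls use the 99th percentile of random reference set (RRS) scores within each batch […]. Batches Dvs01 and Dvs02 used the N-N configuration and Dvs04 the N-C configuration. Pairs come from FlyBi screens, CuraGen, DPiM, Finley Y2H, Lit-BM-16, Lit-BS-16 and RRS.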

Cka = conditions: MAPPIT configuration: N-N; pair source set: Curagen_low_conf
Experimental: as §1

CycK = conditions: MAPPIT configuration: N-N; pair source set: Finley_Y2H
Experimental: as §1

Dsp1 = conditions: pair source set: RRS
Experimental: as §1

Fkbp12 = conditions: MAPPIT configuration: N-N; pair source set: Lit-BS-16
Experimental: as §1

dod = conditions: MAPPIT configuration: N-N; pair source set: screen_1
Experimental: as §1

eIF4E3 = conditions: MAPPIT configuration: N-N; pair source set: Curagen_high_conf
Experimental: as §1

AP-2alpha = conditions: MAPPIT configuration: N-N; pair source set: DPIM
Experimental: as §1

CG9667 = conditions: MAPPIT configuration: N-N; pair source set: DPIM
Experimental: as §1

ATPsynCF6L = conditions: MAPPIT configuration: N-C; pair source set: screen_3
Experimental: as §1

CG13643 = conditions: MAPPIT configuration: N-C; pair source set: screen_3
Experimental: as §1

Dpm3 = conditions: MAPPIT configuration: N-C; pair source set: screen_3
Experimental: as §1

NaPi-T = conditions: MAPPIT configuration: N-C; pair source set: screen_4
Experimental: as §1

Pdk1 = conditions: MAPPIT configuration: N-N; pair source set: Curagen_high_conf
Experimental: as §1

AP-1mu = conditions: MAPPIT configuration: N-C; pair source set: screen_4
Experimental: as §1

Measured: MAPPIT interaction score
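Further: HEK293T cells with Epo stimulation, STAT-responsive firefly luciferase reporter, fold induction versus unstimulated cells divided by the larger fold induction of two negative controls lacking either bait or prey.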

B1: PAN3 (protein)
chain: MCSTYGLLSFEFSDTAAMDPIFFSPTNGIPSESKLATYMNRQNVATPSGYGLNNGFSLLNLDSPLNKKSQVTPQSPEFIPTRLGSTPNFYAPYHNAPMQLSNGLNGVNGLTAAAAAAAAAAAAAAAAVPSSTSSASSASVTISKTANGGASMLALQKTASIASVTIAQQQPQHPQKQQQHPPSVGGGAVSAASAPIAISGAPPNPAAAPFVSSMSAQTPLKGRGAMMRQESPTAAMISGAGPGEKSPPHGMTPHGASPIPSALPTSVHQENVGGTIYFYPTANAQNSQPVVNSMVVDGTHPALHGVSAVAPMSAGVPAAMMYTGHVYPGPSSNVVTMQPKTLLESAFFMPDEMRAEVLARNEISNLIMDAAEAAQHALPLEVENYHALYPLEPPAQPLHAKLTFPATTYRATHNTTGYKYCLRRIHGFRLQSTKCMTLVEMWKKLQHTNVVQLREVFTTKAFGDNSLVLVYDYHPGSQTLLAKYFTPAPETNGYTDPFQGEARPFSHKSNMQRTSNGPLLPEATIWSIIMQLTAGLKAIHHAGLACKVLDPTKIIVTGKRVRFSSCCISDITQFDPNASNPLALVNMHQQDDLTALGRLVLALACRCLQSVQRDNVQSSIDMVTRNYSTDLRNFIVYLFTTNNRRSVTDLMPMIGARFYTQLDALQSKIDMQEDELAKEMENGRLYRILVKLNSINERPDFNLDCTWSETGDRYMLKLFRDYLFHSVTEDGRPWLDHAHIVQCLNKLDAGSIERVQLMSRDEQSVLIVSYAELKNCLENAFSELMSSAAN
active: CycK 3.73 | dod 2.85 | eIF4E3 2.53
inactive: ATPCL; pair source set: Curagen_high_conf 0.129 | ATPCL; pair source set: Lit-BS-16 0.112 | Cka -0.663 | Dsp1; MAPPIT configuration: N-C 0.178 | Dsp1; MAPPIT configuration: N-N -0.667 | Fkbp12 1.71

B2: CG10417 (protein)
chain: MGAYLSHPKTDKTSTDQFNELLAVGASSMQGWRNSQEDAHNSILNFDNNTSFFAVYDGHGGAEVAQYCADKLPHFLKNLETYKNGQFEVALKEAFLGFDKTLLDPSIVSILKILAGEHNFVDAEADDYEEEDLAELQEESNLPLNEVLEKYKGLPQKKDLDLKSSDHKENFKMRSPYFRGRRAAALAAEATNKAVMDPSAKPDGSSTSAAAAAAALSADGVANSRNPSNVVNPMAGADSNTTTSINDLSTKNAALKDDSVNDQNEGSNGTDFKHTLVSSSNKKLFATGSNDMTELNQSSKNEFTNSSTSKEFERNINSSQDDEFTDDDADYEENDNVKSPDTSSAESSDCTENDDDGDEDGNEDSDEEETDEDQMANDNFCANMIEEPGKDSGCTAVVCLLQGRDLYVANAGDSRCVISRSGQAIEMSIDHKPEDDEEASRIIKAGGRVTLDGRVNGGLNLSRALGDHAYKTNVTLPAEEQMISALPDIKKLIITPEDEFMVLACDGIWNYMSSEEVVEFVRCRLKDNKKLSTICEELFDNCLAPNTMGDGTGCDNMTAVIVQFKKKLQELQSTIPPNQTEDKLLKTSENVSHSLNDQSASKRCASQNADADDEILEKNNSKRLKTDLEQENIKDRTPSPSNQNEDPTQKAIKEVTIIVSSS
inactive: AP-2alpha 0.508 | CG9667 0.00387

B3: Mst57Da (protein)
chain: MKFLALFVTLLVVLALVSAQKSQNTNHNVIVIGAKKPGAAPAAAAAAAPAAPPAAAPAAAPAAPEAGLADAPAES
inactive: ATPsynCF6L 0.192 | CG13643 -0.565 | Dpm3 0.043 | NaPi-T 1.02 | Pdk1 -0.52

B4: Cp38 (protein)
chain: MTRSTYIWALAACLIACASANYGSSQGYGPESGSGASDGGADAASAAAAAAGGAGGAGGEYGGANAGAGALESGADAAGVAQAGQSSYGSDQNIPYKPVNTKGNTLTSSITYPQNKGEILIHRPAPIIVKRPPTKVLVNHPPLVVKPAPVVLHKPPAIVLRKVYVKHHPRRVKVEPVFVNVVKPPAEKYFVNENKQGYGQGSQSHGHGHGHGGHGHGHSGHGHGGHGAGPHGPGPHDGGRALPAYASGADSAAASAGYQLLQSGNQGLSALANIAGEREGPYGPAPSHQHYSAGPAGHGGYAAPAY
inactive: AP-1mu 0.503
